# Test results: PubChem BioAssay AID1259417 (TB Discovery Research, Infectious Disease Research Institute, 2018)
# Out of some 1,100 compounds screened, about 760 (69%) were called active. The rule behind the calls is not given here. The set was probably picked from earlier hits. The list shows a part of the results.
# Assay: M. tuberculosis growth inhibition, HTS (AID 1259417);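 note: bacteria grown with compound for 5 days at 37 °C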
# Conditions: stronger effect = higher value, concentration not given here
# [1] = M. tuberculosis DsRed fluorescence growth inhibition
# [2] = M. tuberculosis growth inhibition
Structure (SMILES),inhibition [1],inhibition [2]
O=C(CCNc1ccc(-c2ccccc2)cc1)c1ccco1,34.2% (active),84.3%
CSc1cccc(-c2nnc(NC(=O)c3ccc([N+](=O)[O-])s3)o2)c1,13% (active),56.8%
CCc1ccc(OCC(=O)Nc2ccc(N3CCN(C(=O)c4cccs4)CC3)c(Cl)c2)cc1,0.597% (inactive),-20.3%
COC(=O)Cc1c(C)c2ccc(OCC(=O)OCc3ccccc3)c(C)c2oc1=O,4.42% (active),54%
O=C(CC12CC3CC(CC(C3)C1)C2)Nc1ccc2c(c1)OCCO2,40.1% (active),16.6%
Cc1ccc([N+](=O)[O-])cc1NC(=O)CN(C(=O)c1ccccc1Cl)C1CCCCC1,75.1% (active),49.8%
Cc1ccc(-c2csc3ncn(C(C)C(=O)OCc4ccccc4Cl)c(=O)c23)cc1 (centres undefined),-5.81% (inactive),4.87%
CC1CCCN(CCC(=O)c2ccc(Br)cc2)C1 (centres undefined),72.2% (active),84.5%
COC(=O)CSc1nc2ccccc2nc1SCC(=O)OC,11.6% (active),37.2%
Nc1ccccc1NCCOc1ccccc1,98.3% (active),98.7%
CC1CCc2nc3sc4c(c3c(N)c2C1)CCCC4 (centres undefined),99.8% (active),99.6%
CSc1ncc(C(=O)NCc2ccco2)cn1,35.2% (active),25.2%
Cc1cnc(NC(=O)CSc2ccc(Cl)cc2)s1,-1.45% (inactive),-17.5%
COC(=O)c1ccc(NC(=O)CC23CC4CC(CC(C4)C2)C3)cc1,5.38% (inactive),-0.346%
Cc1cc(O)ccc1Nc1nc(-c2ccccn2)cs1,71.9% (active),77.7%
O=C(Oc1cccc2cccnc12)c1ccccc1F,101% (active),101%
Cc1cc2c(cc1C)N(Cc1ccc(C(C)(C)C)cc1)C1=NCCCN12,95% (active),99.7%
COC(=O)c1c(NC(=O)c2c(F)c(F)c(F)c(F)c2F)sc2c1CCCCC2,97.4% (active),93%
Cc1ccc(C)c(-c2nnc(NC(=O)C3COc4ccccc4O3)o2)c1 (centres undefined),66.1% (active),90%
COc1ccccc1OC(=O)c1sc2ccccc2c1Cl,17.3% (active),53%
Cc1nc2ccc(C(=O)OCc3cccc(F)c3)cc2nc1C,19.1% (active),60.3%
CCOc1ccccc1NC(=O)CSc1nc2ccc(NC(=O)c3ccccc3Cl)cc2s1,-3.22% (inactive),-11.8%

Structure (SMILES),inhibition [1],inhibition [2]
Cc1c(Cl)cccc1NC(=O)c1ccc(OC(C)C(=O)OC2CCCCC2)cc1 (centres undefined),38.3% (active),74.3%
Cc1cc(=O)oc2cc(OCC(=O)OC3CCCCC3)ccc12,36.4% (active),72.1%
Cc1ccc(C)c(-c2nnc(NC(=O)c3ccc([N+](=O)[O-])o3)o2)c1,12.4% (inactive),1.93%
O=C(CCc1ccccc1)NC(=S)Nc1ccc(N2CCCCC2)cc1,82.8% (active),59.4%
CC(Oc1ccc(C(=O)NC2CCCCC2)cc1)C(=O)OCc1ccccc1Cl (centres undefined),51% (active),69.4%
O=S1(=O)C=C(Sc2nc3ccccc3s2)c2ccccc21,100% (active),99.8%
Cc1cc(NC(=O)CSc2nnnn2-c2ccccc2C)no1,56.3% (active),88.3%
COC(=O)COc1ccc(NC(=O)COc2cccc(C)c2)cc1,68.1% (active),90.9%
CCOC(=O)COc1ccc(C(=O)NC2CCCCC2)cc1,1.79% (inactive),-15.3%
CC1=NN(C(=O)c2cccc(Cl)c2)C(O)(c2ccc(Cl)cc2)C1 (centres undefined),13.7% (active),42.4%
O=S1(=O)C=CC2ON=C(c3ccc(Cl)cc3)C21 (centres undefined),100% (active),98.3%
COc1ccc(CNC(=O)c2c(C)nc3ccccn23)cc1,99.4% (active),100%
CC12CCC(C(=O)Oc3cccc4cccnc34)(CC1=O)C2(C)C (centres undefined),101% (active),100%
CC(Nc1nc(N2CCCCC2)nc2ccccc12)c1ccccc1 (centres undefined),98.6% (active),98.9%
Nc1ncnc(Sc2nc3ccccc3s2)c1[N+](=O)[O-],100% (active),99.4%
COc1ccc(C)c2sc(N(CCCn3ccnc3)C(=O)c3cccs3)nc12,51.2% (active),44.6%
O=C(OCC#CCSc1nc2ccccc2o1)c1ccco1,59.9% (active),68.2%
CCCCc1cc(=O)oc2cc(OC(C)C(=O)OCC)c(Cl)cc12 (centres undefined),49.4% (active),93.7%
CC1CCC(C(C)C)C(OC(=O)Cn2c(-c3ccc(F)cc3)[n+](C)c3ccccc32)C1 (centres undefined),94.3% (active),97.5%
CCOC(=O)COc1ccc2c(=O)c(-c3ccccc3Cl)c(C)oc2c1C,41.3% (active),87.5%
O=C(Nc1cccc(Br)c1)c1ccc([N+](=O)[O-])s1,6.23% (inactive),3.28%
CCc1cc2c(=O)c(-c3ccc(OC)cc3)coc2cc1OCC(=O)OC,63.7% (active),86.9%

Structure (SMILES),inhibition [1],inhibition [2]
CCCCC(=O)Nc1nnc(-c2ccc3c(c2)CCCC3)o1,25.2% (active),57.9%
COc1cccc(-c2csc(N3CCN(C(=O)NC45CC6CC(CC(C6)C4)C5)CC3)n2)c1,3.33% (inactive),-30.6%
CCOC(=O)COc1ccc2c(=O)c(Oc3cnn(-c4ccccc4)c3)c(C)oc2c1,79% (active),94.4%
O=C(Nc1nnc(-c2cccs2)o1)c1ccco1,-2.8% (inactive),-18.4%
CCOC(=O)CSc1nc(C#N)c(SCC(=O)OCC)s1,31.4% (active),80.2%
N#Cc1nc(-c2cccs2)oc1NCCc1ccccc1,100% (active),100%
COC(=O)COc1ccc(NC(=O)c2cccc(C)c2)cc1,68.2% (active),87.4%
COc1cc(OC)c(-c2nn3c(C4CCCCC4)nnc3s2)cc1OC,3% (inactive),4.48%
CCn1nnc(NC(=O)c2sc3ccccc3c2Cl)n1,41.4% (active),47.8%
COc1nc(SC)nc2sc3c(c12)CCC3,98.3% (active),99.3%
Cc1cccc(OCc2nnc(SCC(=O)NCCc3ccccc3)o2)c1,92.7% (active),74.5%
COc1c(N2C[C@@H]3CCCN[C@@H]3C2)c(F)cc2c(=O)c(C(=O)O)cn(C3CC3)c12,101% (active),100%
COc1ccc2[nH]cc(CCNC(=S)Nc3ccc(Nc4ccccc4)cc3)c2c1,-2.93% (inactive),-13.6%
COc1cc(CNC(C)c2ccccc2)cc(Cl)c1OCC(=O)Nc1ccccc1 (centres undefined),29.9% (active),19%
CCC(C)NCCOc1ccc(C(C)(C)c2ccccc2)cc1 (centres undefined),98% (active),94.4%
CC(C)(C)NC(=O)COC(=O)c1snc(C(=O)NC2CCCCC2)c1N,21.4% (active),66.6%
CC(=O)OCC#CCSc1nnc(-c2ccc(Br)cc2)o1,49.2% (active),48%
Cc1ccc2nc(/C(C#N)=C/c3c[nH]c4ccc(Br)cc34)[nH]c2c1,19.3% (inactive),22.8%
O=c1c2cc(Cl)ccc2oc2nc3n(c(=O)c12)CCCS3,99.1% (active),98.2%
Clc1ccc(OCCCCn2ccnc2)c(Br)c1,98.8% (active),99.3%
CC(C)N=c1cc2n(-c3ccc(Cl)cc3)c3ccccc3nc-2cc1Nc1ccc(Cl)cc1,100% (active),99.5%
O=c1oc(-c2ccccc2)cc(Cl)c1Cl,61.6% (active),74%

Structure (SMILES),inhibition [1],inhibition [2]
COc1ccc(NC(=O)c2ccc(C#CC(C)(C)O)s2)cc1,58.8% (active),31.9%
O=C(CSc1nnc(-c2cccnc2)o1)N1CCC(Cc2ccccc2)CC1,95.4% (active),86.2%
Cc1cc(=O)[nH]c(-n2nc(C)cc2C)n1,91.4% (active),94.9%
CCOC(=O)COc1ccc(C(=O)Nc2ccc(F)cc2)cc1,20.5% (active),42.4%
Cc1nc2ccc(C(=O)OCc3nnc(-c4ccccc4)o3)cc2nc1C,-4.41% (inactive),0.442%
COC(=O)c1c(-c2ccccc2)csc1NC(=O)c1cc(OC)cc(OC)c1,4.19% (inactive),-6.55%
CC(C)Cn1c(N2CCN(Cc3ccc(Cl)c(Cl)c3)CC2)nc2c1c(=O)[nH]c(=O)n2C,7.43% (active),34.1%
COc1ccc(NC(=O)c2c(NC(=O)c3ccc([N+](=O)[O-])o3)sc3c2CCC3)cc1,96.5% (active),96.2%
Cc1cccnc1Nc1nc(-c2ccccn2)cs1,100% (active),100%
COc1ccc(-c2nnc(SCC(=O)NCCc3ccccc3)o2)cc1,93.3% (active),88.5%
O=C(CSc1nnc(-c2ccccc2Br)o1)N1CCc2ccccc2C1,24.1% (active),31.3%
COc1ccc(-c2nnc(SCC(=O)OC3CCCCC3)o2)cc1OC,50.5% (active),80.2%
CCOC(=O)CNC(=O)CSc1ncnc2c1nnn2Cc1ccccc1F,17.3% (inactive),22.5%
Cc1cc(OCCCCn2ccnc2)cc(C(C)C)c1,100% (active),100%
O=C1NN=C2C1=NC1(CCCCC1)Cc1ccccc12,99.4% (active),99%
COC(=O)CSc1nnc(-c2ccc(OC)c(OC)c2)o1,79.2% (active),92.4%
CCc1nc2sc(C(=O)NCc3ccc(F)cc3)c(N)c2c(C(F)(F)F)c1C,41.1% (active),20.9%
CCC(C(=O)Nc1ccc(CC(=O)OC)cc1)c1ccccc1 (centres undefined),70.5% (active),93.3%
O=C1c2cccc3cccc(c23)C(=O)N1c1ccc2[nH]c(=O)[nH]c2c1,36.4% (active),63.9%
COc1ccccc1N1C(=O)c2cccc3cc([N+](=O)[O-])cc(c23)C1=O,89.8% (active),95.8%
COC(=O)c1ccc(NC(=O)CSc2nc(-c3ccccc3C)ns2)cc1,15.6% (active),32.6%
